Screens deposited in PubChem by several laboratories.
Only some compounds are listed: those with a hit (about 2.1% of all), similar ones and a draw of the others.
TPT1 inh – inhibitors of Candida albicans tRNA 2'-phosphotransferase TPT1. recombinant caTPT1, FP RNA substrate dephosphorylation. inhibition, % at 5 µM. 0.81% of 300,000 active. AID 1962;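 active = inhibition above the mean of all tested compounds plus 3 SD, set per screening campaign, cut at about 24% in these data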;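 note: plate controls were DMSO alone for no effect and ferristatin control at 100 nM for full effect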
Rpn11 inh – inhibitors of human proteasome Rpn11. O00487. human 26S proteasome, Ub4-pepOG fluorescence polarization; 20S core pre-blocked with epoxomicin. inhibition, % at 20 µM. 0.59% of 360,000 active. AID 588493;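 active = inhibition at 20 µM, scaled to each plate's controls, above about 33%, limit read from the data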
Myeloid diff MLP – promotes myeloid progenitor differentiation | calls only at 10 µM | AID 624256 | ER-HoxA9 myeloid progenitors, lysozyme-GFP differentiation, flow cytometry | 1% of 360,000 active;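 active = normalized GFP-positive differentiation at or above the plate's own cutoff, the solvent-only control mean plus 3 SD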;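 note: cells exposed to compound for four days before flow analysis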
HNF4A DNA FP – change in binding of human HNF4 alpha to DNA; P41235; HNF4a-FITC DNA binding, fluorescence polarization, 1 h; activity change, % at 10 µM; 0.3% of 360,000 active; in the data active = activity change above about 30%, passing the limit was not always enough
Target sequence (P41235 whole entry, looked up): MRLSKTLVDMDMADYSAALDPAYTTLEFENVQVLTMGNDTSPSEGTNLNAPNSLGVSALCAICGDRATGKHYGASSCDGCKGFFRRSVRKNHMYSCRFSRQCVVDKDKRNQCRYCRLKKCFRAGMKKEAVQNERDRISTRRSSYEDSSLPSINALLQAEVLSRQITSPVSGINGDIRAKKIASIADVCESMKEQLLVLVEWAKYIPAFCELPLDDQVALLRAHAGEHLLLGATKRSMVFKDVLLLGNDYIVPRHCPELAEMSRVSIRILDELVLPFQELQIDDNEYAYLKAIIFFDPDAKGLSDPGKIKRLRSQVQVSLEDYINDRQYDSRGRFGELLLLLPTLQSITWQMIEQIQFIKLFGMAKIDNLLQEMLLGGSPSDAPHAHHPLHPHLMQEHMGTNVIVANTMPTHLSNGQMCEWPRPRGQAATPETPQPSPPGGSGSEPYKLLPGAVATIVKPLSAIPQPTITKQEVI
Numbers without * were called inactive; i = inactive; . = no result given; + = active, no number.

SMILES	TPT1 inh	Rpn11 inh	Myeloid diff MLP	HNF4A DNA FP
N#Cc1ccsc1NC(=O)CSc1ncnc2ccccc12	19	-7	+	-11
CS(=O)(=O)Nc1cccc(C2=NN(C(=O)c3ccco3)C(c3cccs3)C2)c1 (configuration not stated)	-1	-6	i	0
c1ccc(N2CCCCC2)c(Nc2nc3ccccc3n3cnnc23)c1	0	5	i	-4
Clc1ccc(/C(Cc2nc3ccccc3[nH]2)=N\Nc2ccccc2)cc1	-1	-2	i	2
CC1CCCCC1NC(=O)CCCCn1c(=O)[nH]c2ccsc2c1=O (configuration not stated)	0	0	+	2
COc1cc(-c2nnc(SCC(=O)Nc3ccc(C(=O)O)cc3)o2)cc(OC)c1OC	.	-5	i	1
COC(=O)CSc1nc(N)c2c3c(sc2n1)CCCC3	-6	4	i	-2
Cc1ccc(NC(=O)c2nc[nH]c2C(=O)NC2CCN(C(=O)OC(C)(C)C)CC2)cc1	.	4	i	-3
CN(CC(=O)Nc1ccc(F)cc1)C(=O)CSc1ncccn1	0	-2	i	-3
O=C(O)C1Nc2c(C(=O)N3CCOCC3)cccc2C2C=CCC12 (configuration not stated)	-14	-11	i	-31
CCCCC(=O)NCc1ccc(Cl)cc1	-2	-2	i	-1
COc1cc2c3nnc(-c4ccc(F)cc4)c-3cn(Cc3cccc(C)c3)c2cc1OC	-23	-15	+	13
COC(=O)c1ccc(CSc2nc3c(c(=O)n2-c2ccc(Br)cc2)SCC3)o1	-3	1	+	-1
CC(C)(C)c1ccc(OCC(=O)Nc2ccc3c4c(cccc24)C(=O)NC3=O)cc1	.	-7	+	-17
Cc1ccc(NC(=O)c2ccc(Cl)c(N3C(=O)CCC3=O)c2)cc1	1	-4	i	55*
CCc1nc2c(OCc3cc(Cl)cc(Cl)c3)cccn2c1N(C)C(=O)c1ccc(C)cc1	.	12	i	1
CCS(=O)(=O)N1N=C(c2cccc(NS(C)(=O)=O)c2)CC1c1ccc(C)cc1 (configuration not stated)	13	.	+	159
O=c1[nH]c(=O)n([C@H]2C[C@H](O)[C@@H](CO)O2)cc1C(F)(F)F	-2	4	+	0
CCOc1ccc(NC(=O)COC(=O)Cn2cnc3ccccc32)cc1	.	-4	i	0
COc1ccccc1CNC(=O)CCN=C1NS(=O)(=O)c2ccccc21	.	-4	i	4
C=CCN1C(=O)/C(=C/c2ccc(OC(C)=O)c(OCC)c2[N+](=O)[O-])SC1=S	.	79*	i	35
O=C(O)CCN1C(=O)/C(=C\c2ccc(-c3nc4ccccc4s3)o2)SC1=S	41*	+	i	45*
O=C(Nc1ccc(F)c(F)c1)C1CCCN(S(=O)(=O)c2cccc3nonc23)C1 (configuration not stated)	2	8	+	10
O=C(CCn1nnc2ccccc21)N1CCC(O)(c2cccc(F)c2)CC1	-4	2	i	-1
Nc1ccc2nc(-c3cccc(-c4nc5ccc(N)cc5[nH]4)n3)[nH]c2c1	7	1	+	6
SMILES	TPT1 inh	Rpn11 inh	Myeloid diff MLP	HNF4A DNA FP
Cc1ccc2nc(N3C(=O)C(O)=C(C(=O)c4ccc(C)o4)C3c3ccc(O)cc3)sc2c1 (configuration not stated)	.	16	+	16
Cc1ccc(N2CCN(S(=O)(=O)c3c(C)noc3C)CC2C)cc1 (configuration not stated)	-1	0	i	2
OCCCc1nc2n(n1)C(c1cccs1)C=C(c1ccccc1)N2 (configuration not stated)	-49	.	.	.
Nc1nc(SCC(=O)c2cccs2)n[nH]1	0	-11	i	39*
O=c1oc2cc(Cl)ccc2n1CSc1nc2ccccc2s1	-4	-4	+	2
CCOCCOCN(C#N)c1nc(OC)nc(N(C)C)n1	-5	9	i	-3
COc1ccccc1/C=N\NC(=O)c1ccc(COc2ccc(C)c(C)c2)o1	-4	-2	+	4
CCN(CC)CCN(C(=O)C1=COCCO1)c1nc2ccc(C)cc2s1	1	-2	+	3
COc1ccc(N2CCN(C(=O)c3ccc(Cl)c(S(=O)(=O)N4CCCC4)c3)CC2)cc1	-3	-5	i	-1
O=Cc1ccc(N2N=C(c3ccccc3)CC2c2ccccc2)cc1 (configuration not stated)	7	-4	i	-3
COC(CNC(=O)c1ccc(CS(=O)(=O)c2ccc(Br)cc2)o1)OC	-2	-12	i	1
